Data from the supplement of paper PMC11732987, “Enantioselective OTUD7B fragment discovery through chemoproteomics screening and high-throughput optimisation” (Communications Chemistry, 2025).

Key:
Experiment in all cases: log2 ratio of Biotin-Ahx-Ub-VS probe labelling (fragment/DMSO); higher = less target engagement (more negative = stronger competition), active = hit call of the paper (q ≤ 0.05, log2 ratio ≤ -1)
Conditions in all cases: compound concentration: 200 uM; treatment time: 3 h
USP42 = biological target: T1, USP42 (UniProt Q9H9J4)
T1 sequence (whole entry): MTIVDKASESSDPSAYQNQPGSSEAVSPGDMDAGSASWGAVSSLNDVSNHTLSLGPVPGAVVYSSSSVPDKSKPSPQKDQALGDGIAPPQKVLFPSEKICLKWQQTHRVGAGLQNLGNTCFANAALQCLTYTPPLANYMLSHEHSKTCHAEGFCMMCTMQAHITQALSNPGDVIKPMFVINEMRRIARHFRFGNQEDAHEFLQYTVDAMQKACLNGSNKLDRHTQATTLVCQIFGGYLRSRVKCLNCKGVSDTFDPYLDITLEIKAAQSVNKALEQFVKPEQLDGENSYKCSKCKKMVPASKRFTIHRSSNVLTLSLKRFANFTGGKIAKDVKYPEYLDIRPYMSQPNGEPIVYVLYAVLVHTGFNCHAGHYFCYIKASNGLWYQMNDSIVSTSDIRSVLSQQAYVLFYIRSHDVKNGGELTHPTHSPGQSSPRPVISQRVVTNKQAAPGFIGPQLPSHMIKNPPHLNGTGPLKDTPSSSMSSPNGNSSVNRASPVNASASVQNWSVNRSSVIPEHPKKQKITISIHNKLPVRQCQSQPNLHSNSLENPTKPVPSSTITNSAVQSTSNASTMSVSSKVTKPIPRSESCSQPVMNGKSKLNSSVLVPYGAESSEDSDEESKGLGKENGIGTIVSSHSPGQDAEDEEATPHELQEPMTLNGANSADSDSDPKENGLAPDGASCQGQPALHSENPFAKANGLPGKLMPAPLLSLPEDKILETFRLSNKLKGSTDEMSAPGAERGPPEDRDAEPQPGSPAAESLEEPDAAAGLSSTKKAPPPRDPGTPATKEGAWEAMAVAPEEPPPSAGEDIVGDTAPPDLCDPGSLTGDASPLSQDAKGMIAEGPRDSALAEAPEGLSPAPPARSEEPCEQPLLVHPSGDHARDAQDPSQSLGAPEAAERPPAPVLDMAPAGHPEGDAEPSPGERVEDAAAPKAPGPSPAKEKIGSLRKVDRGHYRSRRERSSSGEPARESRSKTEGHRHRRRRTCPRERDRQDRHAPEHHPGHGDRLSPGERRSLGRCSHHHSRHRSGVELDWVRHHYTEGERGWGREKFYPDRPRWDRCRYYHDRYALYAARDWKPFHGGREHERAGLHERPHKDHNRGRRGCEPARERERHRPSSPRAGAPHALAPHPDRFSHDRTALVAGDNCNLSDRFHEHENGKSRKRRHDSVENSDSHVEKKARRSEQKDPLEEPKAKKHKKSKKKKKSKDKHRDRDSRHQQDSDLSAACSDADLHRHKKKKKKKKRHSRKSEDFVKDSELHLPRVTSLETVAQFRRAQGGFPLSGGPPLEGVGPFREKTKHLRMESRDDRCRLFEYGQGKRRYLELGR
Summary of the method: (§1)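 Labelling with Biotin-Ahx-Ub-VS (0.5 µM final, 1 h) followed a 3 h triplicate treatment of HEK293T lysate (495 µg per sample, Tris/CHAPS/IGEPAL buffer with protease inhibitors) with fragment at 200 µM or vehicle. Labelled DUBs were NeutrAvidin-enriched, digested with LysC and trypsin, and run by diaPASEF LC-MS/MS. The values, average log2 fragment/vehicle ratios by unpaired t-test, come from global-median-normalised Spectronaut label-free quantities. Proteins with ≥2 unique peptides were used.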

USP46 = USP46 (UniProt P62068)
Summary of the method: as §1

USP47 = biological target: T2, USP47 (UniProt Q96K76)
T2 sequence (whole entry): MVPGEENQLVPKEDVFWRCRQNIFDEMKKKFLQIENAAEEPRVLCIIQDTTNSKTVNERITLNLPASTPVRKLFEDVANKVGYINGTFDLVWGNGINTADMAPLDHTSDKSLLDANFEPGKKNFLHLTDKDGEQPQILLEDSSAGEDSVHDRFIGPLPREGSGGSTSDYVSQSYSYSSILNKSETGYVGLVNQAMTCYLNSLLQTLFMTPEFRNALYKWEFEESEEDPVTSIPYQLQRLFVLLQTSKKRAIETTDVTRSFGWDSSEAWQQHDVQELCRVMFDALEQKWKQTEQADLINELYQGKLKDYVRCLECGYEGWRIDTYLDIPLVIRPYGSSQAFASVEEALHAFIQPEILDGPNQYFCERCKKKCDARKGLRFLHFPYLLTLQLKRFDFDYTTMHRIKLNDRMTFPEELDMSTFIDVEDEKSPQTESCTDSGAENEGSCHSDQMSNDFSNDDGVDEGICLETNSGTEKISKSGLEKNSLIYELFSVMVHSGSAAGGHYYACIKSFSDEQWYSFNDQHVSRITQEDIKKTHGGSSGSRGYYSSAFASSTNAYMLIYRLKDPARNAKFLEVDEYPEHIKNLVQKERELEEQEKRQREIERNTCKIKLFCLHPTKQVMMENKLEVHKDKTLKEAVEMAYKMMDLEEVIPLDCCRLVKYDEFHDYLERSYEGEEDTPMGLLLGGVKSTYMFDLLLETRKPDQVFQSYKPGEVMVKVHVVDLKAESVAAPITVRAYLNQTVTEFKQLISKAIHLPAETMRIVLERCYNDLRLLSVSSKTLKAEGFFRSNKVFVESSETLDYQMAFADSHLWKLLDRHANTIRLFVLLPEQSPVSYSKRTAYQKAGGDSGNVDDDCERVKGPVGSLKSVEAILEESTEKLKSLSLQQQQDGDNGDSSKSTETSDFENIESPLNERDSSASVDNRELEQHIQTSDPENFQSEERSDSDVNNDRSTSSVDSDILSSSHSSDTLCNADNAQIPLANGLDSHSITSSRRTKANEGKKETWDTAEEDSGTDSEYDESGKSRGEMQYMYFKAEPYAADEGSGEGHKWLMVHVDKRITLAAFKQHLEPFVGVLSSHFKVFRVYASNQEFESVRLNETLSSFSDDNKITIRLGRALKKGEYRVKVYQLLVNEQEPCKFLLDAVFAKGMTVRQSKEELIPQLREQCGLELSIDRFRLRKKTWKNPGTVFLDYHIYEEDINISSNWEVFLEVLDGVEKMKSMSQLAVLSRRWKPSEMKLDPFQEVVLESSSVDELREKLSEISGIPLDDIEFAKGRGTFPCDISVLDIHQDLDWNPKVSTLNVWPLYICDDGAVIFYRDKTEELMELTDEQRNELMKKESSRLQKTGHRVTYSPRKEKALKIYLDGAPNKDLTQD
Summary of the method: as §1

USP48 = biological target: T3, USP48 (UniProt Q86UV5)
T3 sequence (whole entry): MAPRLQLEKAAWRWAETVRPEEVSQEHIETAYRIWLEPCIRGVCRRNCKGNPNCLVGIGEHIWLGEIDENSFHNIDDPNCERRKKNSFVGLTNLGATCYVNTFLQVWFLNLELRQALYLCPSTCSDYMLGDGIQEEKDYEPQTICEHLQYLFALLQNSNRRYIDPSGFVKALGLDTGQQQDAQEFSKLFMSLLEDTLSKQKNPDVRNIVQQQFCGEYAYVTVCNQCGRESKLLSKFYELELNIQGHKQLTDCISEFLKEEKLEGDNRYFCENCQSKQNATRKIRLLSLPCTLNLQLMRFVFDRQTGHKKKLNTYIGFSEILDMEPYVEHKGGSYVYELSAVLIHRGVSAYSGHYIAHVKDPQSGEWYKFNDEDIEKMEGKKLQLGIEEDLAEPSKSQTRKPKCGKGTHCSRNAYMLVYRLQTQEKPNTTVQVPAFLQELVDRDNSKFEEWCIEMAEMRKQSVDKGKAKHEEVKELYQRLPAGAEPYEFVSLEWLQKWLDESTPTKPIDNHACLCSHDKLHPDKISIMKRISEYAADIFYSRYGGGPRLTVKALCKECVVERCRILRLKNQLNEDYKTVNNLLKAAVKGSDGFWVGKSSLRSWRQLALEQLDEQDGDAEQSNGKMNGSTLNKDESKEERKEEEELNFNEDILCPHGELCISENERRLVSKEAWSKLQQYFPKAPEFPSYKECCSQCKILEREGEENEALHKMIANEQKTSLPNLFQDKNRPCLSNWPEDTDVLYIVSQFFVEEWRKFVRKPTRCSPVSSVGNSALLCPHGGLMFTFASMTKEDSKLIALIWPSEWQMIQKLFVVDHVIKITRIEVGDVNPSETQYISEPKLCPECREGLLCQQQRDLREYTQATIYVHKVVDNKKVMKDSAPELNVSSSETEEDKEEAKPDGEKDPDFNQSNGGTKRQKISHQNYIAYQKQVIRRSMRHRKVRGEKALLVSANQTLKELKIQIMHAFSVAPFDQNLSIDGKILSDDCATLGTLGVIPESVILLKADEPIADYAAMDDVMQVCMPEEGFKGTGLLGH
Summary of the method: as §1

USP5 = biological target: T4, USP5 (UniProt P45974)
T4 sequence (whole entry): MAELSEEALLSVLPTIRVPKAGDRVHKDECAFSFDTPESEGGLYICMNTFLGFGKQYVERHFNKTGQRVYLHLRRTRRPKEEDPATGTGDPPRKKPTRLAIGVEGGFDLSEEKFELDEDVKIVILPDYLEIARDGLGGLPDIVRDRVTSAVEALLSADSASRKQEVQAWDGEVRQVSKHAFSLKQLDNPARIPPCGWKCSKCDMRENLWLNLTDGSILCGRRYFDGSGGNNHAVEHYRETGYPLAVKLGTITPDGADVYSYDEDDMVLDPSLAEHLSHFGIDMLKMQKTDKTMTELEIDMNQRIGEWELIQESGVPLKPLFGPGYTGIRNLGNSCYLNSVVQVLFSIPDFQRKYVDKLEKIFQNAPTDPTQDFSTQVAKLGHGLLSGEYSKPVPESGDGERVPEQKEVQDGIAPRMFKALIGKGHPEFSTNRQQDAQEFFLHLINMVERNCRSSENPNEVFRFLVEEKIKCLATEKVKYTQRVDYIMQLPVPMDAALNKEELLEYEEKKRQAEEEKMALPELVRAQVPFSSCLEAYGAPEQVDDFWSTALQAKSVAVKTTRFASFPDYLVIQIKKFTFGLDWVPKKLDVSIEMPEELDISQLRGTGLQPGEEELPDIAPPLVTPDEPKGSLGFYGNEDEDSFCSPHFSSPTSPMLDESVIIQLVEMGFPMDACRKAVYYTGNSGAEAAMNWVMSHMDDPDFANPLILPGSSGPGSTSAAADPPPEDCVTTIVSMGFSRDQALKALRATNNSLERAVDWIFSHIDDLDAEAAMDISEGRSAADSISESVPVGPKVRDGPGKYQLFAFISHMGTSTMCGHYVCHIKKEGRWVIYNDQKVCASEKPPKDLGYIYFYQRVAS
Summary of the method: as §1

USP54 = USP54 (UniProt Q70EL1)
Summary of the method: as §1

USP7 = USP7 (UniProt Q93009)
Summary of the method: as §1

USP8 = biological target: T5, USP8 (UniProt P40818)
T5 sequence (whole entry): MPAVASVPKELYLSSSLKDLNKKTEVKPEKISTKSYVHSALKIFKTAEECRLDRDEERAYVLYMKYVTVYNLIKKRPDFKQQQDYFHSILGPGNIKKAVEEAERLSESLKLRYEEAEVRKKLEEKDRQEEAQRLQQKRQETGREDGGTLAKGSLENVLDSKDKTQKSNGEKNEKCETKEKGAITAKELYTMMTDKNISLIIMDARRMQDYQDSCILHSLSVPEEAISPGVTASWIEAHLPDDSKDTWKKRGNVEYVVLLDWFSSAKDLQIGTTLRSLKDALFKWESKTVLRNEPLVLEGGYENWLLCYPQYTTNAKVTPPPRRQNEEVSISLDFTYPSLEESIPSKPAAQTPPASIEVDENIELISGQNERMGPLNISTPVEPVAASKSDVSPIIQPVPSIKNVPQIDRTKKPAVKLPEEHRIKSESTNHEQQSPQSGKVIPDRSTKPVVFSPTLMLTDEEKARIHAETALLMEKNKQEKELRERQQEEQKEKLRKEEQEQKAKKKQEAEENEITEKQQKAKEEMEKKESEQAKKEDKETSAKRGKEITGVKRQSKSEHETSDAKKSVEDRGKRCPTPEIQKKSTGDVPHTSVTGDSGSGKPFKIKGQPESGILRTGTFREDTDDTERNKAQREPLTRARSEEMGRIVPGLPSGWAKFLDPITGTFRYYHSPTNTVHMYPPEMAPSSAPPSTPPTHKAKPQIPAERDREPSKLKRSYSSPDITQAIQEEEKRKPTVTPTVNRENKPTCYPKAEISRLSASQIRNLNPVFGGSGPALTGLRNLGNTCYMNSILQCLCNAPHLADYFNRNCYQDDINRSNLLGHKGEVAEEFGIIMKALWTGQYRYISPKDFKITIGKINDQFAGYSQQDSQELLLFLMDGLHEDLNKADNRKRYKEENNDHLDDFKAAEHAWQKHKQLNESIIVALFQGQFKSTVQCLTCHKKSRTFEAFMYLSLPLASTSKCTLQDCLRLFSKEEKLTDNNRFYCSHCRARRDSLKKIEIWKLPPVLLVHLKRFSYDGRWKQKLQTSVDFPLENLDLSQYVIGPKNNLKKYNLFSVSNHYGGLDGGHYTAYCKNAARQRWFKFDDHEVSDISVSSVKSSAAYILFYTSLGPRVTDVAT
Summary of the method: as §1

USP9X = USP9X (UniProt Q93008)
Summary of the method: as §1

UniProt O00487 = biological target: UniProt O00487
Summary of the method: as §1

Measured: log2 ratio of Biotin-Ahx-Ub-VS probe labelling

USP7, sequence (Q93009 whole entry, looked up): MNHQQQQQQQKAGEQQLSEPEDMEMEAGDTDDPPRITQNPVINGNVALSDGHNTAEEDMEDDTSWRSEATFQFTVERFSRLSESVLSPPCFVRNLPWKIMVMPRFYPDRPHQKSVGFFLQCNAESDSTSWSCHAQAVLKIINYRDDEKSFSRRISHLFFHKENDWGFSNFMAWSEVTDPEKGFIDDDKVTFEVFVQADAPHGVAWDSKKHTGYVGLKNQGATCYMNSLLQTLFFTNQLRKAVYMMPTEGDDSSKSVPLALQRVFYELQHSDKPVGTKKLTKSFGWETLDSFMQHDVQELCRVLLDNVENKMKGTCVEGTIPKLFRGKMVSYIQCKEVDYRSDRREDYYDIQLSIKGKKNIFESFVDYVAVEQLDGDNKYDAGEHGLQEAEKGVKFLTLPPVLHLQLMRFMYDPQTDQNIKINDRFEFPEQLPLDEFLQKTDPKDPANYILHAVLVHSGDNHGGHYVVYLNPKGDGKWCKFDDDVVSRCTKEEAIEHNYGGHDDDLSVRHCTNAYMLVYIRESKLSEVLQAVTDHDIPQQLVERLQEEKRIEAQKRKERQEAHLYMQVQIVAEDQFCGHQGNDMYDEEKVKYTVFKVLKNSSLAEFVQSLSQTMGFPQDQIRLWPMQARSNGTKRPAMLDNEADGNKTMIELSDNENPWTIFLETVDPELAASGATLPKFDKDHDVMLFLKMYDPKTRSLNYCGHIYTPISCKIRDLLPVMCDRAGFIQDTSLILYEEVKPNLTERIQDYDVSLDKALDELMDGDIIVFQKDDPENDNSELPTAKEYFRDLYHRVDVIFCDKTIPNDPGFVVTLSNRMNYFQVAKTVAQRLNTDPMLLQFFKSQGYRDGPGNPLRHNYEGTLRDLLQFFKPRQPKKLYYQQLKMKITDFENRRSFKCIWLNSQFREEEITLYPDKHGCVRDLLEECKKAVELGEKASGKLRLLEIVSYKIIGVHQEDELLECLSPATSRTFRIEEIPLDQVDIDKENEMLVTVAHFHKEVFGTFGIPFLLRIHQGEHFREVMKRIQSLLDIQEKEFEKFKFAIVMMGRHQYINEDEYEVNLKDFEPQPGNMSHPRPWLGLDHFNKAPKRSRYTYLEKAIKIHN
UniProt O00487, sequence (O00487 whole entry): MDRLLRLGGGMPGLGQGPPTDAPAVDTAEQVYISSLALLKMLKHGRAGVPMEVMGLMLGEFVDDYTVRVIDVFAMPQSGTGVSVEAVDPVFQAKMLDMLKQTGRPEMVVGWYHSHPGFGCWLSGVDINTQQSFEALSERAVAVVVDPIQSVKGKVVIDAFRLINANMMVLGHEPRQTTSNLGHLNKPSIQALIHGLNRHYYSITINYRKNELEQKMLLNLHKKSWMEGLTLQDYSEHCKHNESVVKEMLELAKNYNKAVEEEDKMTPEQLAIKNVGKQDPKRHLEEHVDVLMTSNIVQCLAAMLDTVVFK
USP54, sequence (Q70EL1 whole entry): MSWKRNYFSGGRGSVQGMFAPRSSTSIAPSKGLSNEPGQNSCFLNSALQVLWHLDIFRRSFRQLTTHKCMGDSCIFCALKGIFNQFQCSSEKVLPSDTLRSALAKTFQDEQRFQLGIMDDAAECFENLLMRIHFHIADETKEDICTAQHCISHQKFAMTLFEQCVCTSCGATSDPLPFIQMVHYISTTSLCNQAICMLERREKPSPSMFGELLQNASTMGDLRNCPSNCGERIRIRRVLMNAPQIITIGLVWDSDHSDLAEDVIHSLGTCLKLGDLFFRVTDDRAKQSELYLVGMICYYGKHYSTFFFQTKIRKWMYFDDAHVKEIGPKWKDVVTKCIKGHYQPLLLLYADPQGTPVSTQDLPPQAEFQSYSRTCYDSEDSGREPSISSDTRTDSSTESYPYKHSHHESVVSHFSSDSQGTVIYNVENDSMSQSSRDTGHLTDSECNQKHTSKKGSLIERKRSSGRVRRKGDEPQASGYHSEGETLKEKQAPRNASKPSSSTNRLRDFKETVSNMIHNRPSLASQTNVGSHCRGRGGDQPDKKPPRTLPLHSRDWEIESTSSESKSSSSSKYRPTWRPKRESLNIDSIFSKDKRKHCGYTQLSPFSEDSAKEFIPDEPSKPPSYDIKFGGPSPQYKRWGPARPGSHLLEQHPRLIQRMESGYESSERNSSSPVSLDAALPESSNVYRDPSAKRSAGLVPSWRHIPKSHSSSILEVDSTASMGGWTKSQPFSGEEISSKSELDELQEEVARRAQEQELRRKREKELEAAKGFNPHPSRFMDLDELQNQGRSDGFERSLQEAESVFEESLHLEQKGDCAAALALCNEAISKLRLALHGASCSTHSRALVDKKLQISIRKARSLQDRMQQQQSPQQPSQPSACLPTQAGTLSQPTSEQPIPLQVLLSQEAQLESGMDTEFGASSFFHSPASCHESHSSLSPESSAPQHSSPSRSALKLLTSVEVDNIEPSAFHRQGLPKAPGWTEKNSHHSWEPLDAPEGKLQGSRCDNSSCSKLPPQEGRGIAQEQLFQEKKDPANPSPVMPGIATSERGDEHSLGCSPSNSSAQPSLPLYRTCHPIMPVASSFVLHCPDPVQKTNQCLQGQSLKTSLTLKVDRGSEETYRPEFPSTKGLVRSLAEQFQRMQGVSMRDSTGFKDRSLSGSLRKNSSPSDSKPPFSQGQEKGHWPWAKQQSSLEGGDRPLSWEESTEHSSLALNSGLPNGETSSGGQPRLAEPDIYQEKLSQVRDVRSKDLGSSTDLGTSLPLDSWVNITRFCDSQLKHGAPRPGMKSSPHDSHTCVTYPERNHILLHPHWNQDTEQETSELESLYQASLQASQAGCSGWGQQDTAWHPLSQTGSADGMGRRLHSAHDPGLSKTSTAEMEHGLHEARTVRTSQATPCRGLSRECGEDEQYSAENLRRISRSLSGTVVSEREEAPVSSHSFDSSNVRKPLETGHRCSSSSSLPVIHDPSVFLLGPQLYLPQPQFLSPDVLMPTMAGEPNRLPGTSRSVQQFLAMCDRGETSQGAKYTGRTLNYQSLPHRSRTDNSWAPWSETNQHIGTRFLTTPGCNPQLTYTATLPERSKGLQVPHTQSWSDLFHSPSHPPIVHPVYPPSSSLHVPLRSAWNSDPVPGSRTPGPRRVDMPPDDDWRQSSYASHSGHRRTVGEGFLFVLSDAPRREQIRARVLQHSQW
USP46, sequence (P62068 whole entry): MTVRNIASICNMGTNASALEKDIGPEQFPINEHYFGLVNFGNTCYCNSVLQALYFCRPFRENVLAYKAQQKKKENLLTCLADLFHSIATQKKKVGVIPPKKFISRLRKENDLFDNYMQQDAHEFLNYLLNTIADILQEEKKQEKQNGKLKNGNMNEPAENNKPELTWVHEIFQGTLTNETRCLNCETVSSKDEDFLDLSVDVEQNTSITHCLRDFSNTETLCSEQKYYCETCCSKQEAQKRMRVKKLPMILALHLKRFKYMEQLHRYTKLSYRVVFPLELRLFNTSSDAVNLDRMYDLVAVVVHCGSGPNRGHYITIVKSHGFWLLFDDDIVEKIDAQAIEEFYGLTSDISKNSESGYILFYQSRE

Cc1cc(C(=O)NC2CCN(C(=O)CCl)CC2)no1
inactive: USP42 -0.284 | USP46 -0.048 | USP47 -0.0545 | USP48 -0.0815 | USP5 0.0506 | USP54 -0.176 | USP7 -0.222 | USP8 -0.0431 | USP9X -0.158 | UniProt O00487 -0.138
